# LAP4 TOR yeast: modulators of TOR pathway LAP4-GFP in S. cerevisiae; GFP response vs DMSO, % at 10 µM; hit rate 0.34% among 320,000; S. cerevisiae LAP4-GFP multiplex, flow cytometry GFP, 3 h; median GFP as percent of DMSO wells; AID 2023;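 active = GFP response vs DMSO above a set limit, about the screen mean plus 3 SD, cut at about 150% in these data; inconclusive = under 70 cell events counted for the yeast strain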
# CIT2 TOR yeast: yeast TOR pathway CIT2-GFP modulation | S. cerevisiae CIT2-GFP strain, flow cytometry, 3 h; 100 means same as DMSO wells | GFP response vs DMSO, % at 10 µM | hit rate 0.065% among 320,000 | AID 2029;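 active = GFP response relative to DMSO above a set limit, near the screen mean plus 3 SD, cut at about 150% in these data; inconclusive = Fewer than 70 cells measured for a yeast strain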;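 note: ratio of well median GFP fluorescence to mean of DMSO wells on the plate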
# RPL19A TOR yeast: alters RPL19A-GFP fluorescence in TOR pathway yeast screen; S. cerevisiae RPL19A-GFP strain, flow cytometry, 3 h; stronger effect = lower value; percent response vs DMSO, % at 10 µM; hit rate 0.3% among 330,000; AID 2025;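 active = percent response vs DMSO below 50%; inconclusive = fewer than 70 events counted for the yeast strain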;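 note: median channel GFP fluorescence of the barcoded RPL19A-GFP strain; ratio of sample median GFP to plate DMSO average so 100% = DMSO; lower means less RPL19A-GFP as with rapamycin TOR inhibition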
# DSG3 Ab inh: human desmoglein-3 autoantibody binding inhibition; P32926; DSG3-coupled beads, scFv-anti-DSG3-GFP binding, flow cytometry; stronger effect = lower value; binding (percent of control), % at 10 µM; hit rate 0.48% among 310,000;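 active = binding more than 3 SD below its plate's average and above zero; inconclusive = below that plate limit but binding exactly zero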;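 note: hits lower antibody fragment binding to DSG3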
# Target sequence (P32926 whole entry, looked up, the tested form may be a part): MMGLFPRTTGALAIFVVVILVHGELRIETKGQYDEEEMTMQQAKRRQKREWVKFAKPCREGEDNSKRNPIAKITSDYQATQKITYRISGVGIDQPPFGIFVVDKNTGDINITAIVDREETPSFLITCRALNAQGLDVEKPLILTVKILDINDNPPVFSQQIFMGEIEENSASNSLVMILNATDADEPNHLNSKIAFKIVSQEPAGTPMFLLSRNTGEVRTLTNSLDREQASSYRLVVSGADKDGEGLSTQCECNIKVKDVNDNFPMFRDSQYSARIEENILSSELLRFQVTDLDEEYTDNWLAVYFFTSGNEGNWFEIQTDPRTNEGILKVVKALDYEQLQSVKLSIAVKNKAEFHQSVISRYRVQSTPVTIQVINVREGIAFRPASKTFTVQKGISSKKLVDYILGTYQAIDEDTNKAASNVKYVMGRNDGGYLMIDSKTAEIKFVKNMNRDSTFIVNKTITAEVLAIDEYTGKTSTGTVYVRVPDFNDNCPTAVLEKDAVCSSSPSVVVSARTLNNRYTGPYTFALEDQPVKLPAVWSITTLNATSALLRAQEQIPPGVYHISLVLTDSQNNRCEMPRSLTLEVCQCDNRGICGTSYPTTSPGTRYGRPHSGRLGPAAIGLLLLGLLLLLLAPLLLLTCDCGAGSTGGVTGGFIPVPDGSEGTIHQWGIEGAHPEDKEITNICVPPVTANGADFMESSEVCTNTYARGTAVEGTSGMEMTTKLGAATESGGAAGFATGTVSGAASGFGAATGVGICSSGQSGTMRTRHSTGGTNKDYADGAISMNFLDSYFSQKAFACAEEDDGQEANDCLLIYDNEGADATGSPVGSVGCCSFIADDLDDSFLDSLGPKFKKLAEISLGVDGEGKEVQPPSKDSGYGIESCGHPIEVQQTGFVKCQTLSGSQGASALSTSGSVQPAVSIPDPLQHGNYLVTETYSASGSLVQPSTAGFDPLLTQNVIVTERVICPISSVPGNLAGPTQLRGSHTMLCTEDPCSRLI
# MEP2 TOR yeast: modulators of TOR pathway MEP2-GFP in S. cerevisiae. AID 2016. S. cerevisiae MEP2-GFP strain, flow cytometry GFP, 3 h; 100% = DMSO control level. GFP response vs DMSO, % at 10 µM. hit rate 0.51% among 330,000;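 active = GFP response versus DMSO above a set limit, roughly screen mean plus 3 SD, cut at about 180% in these data; inconclusive = fewer than 70 cells counted for a yeast strain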;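 note: median GFP fluorescence of the barcode-gated MEP2-GFP cells per well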
# AGP1 TOR yeast: yeast TOR pathway AGP1-GFP modulation; S. cerevisiae AGP1-GFP multiplex flow cytometry, 3 h; GFP as percent of DMSO wells; GFP response vs DMSO, % at 10 µM; hit rate 0.02% among 320,000; AID 2066;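 active = GFP response relative to DMSO above a set limit, near screen average plus 3 SD, cut at about 150% in these data; inconclusive = fewer than 70 cells counted for the yeast strain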;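 note: median GFP channel fluorescence of the gated AGP1 strain per well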
# Active calls of the source: *; ? = inconclusive; nt = no result shown; [ ] = another dose, or the depositor's remark. Sampled rows, rich in hits. Any-hit rate of the full collection: about 1.2%.
SMILES,LAP4 TOR yeast,CIT2 TOR yeast,RPL19A TOR yeast,DSG3 Ab inh,MEP2 TOR yeast,AGP1 TOR yeast
O=c1c2cc([N+](=O)[O-])ccc2sn1-c1ccccc1,nt,nt,nt,66*,nt,nt
CCC1=Nc2cc(C(=O)NCc3ccco3)ccc2Sc2ccc(Cl)cc21,100,106,103,79,111,108
COc1ccc(C2Nc3ccccc3C(=O)N2Cc2ccco2)cc1COc1ccccc1F (configuration not stated),98,105,97,103,97,99
COc1ccc(CC(=O)Nc2nnc(C(C)C)s2)cc1OC,92,105,100,92,109,93
CCOC(=O)N/N=C/c1cc(C)n(-c2cccc3ccccc23)c1C,103,102,103,87,144,99
COc1ccc(C(=O)Nc2c(N)nc[nH]c2=O)cc1,nt,nt,65,110,181*,nt
CCn1c(O)c(N=NC(=O)CNc2ccc(C)cc2)c2ccccc21,97,97,103,102,95,102
O=C(C1=C(O)C(=O)N(CCN2CCOCC2)C1c1ccc(F)cc1)c1cc2ccccc2o1 (configuration not stated),70,?,16*[may fluoresce violet],97,158,?
O=C(NCCCN1CCOCC1)c1onc(CSc2ccncc2)c1C(=O)NCCCN1CCOCC1,128,73,100,105,97,83
COc1ccc(/C=N/NC(=O)Cn2nc([N+](=O)[O-])cc2C)c(OC)c1OC,100,?,33*[may fluoresce violet],nt,208*[may fluoresce violet],?
N#CCOc1ccccc1/C=C/c1nc2ccccc2c(=O)[nH]1,61,?,24*[may fluoresce violet],107,243*[may fluoresce violet],?
O=C(CSc1nc2ccsc2c(=O)n1CC1CCC(C(=O)O)CC1)c1ccc(Cl)cc1 (configuration not stated),111,94,96,103,101,99
CCc1c(N)nc(N)nc1Nc1ccccc1C,nt,nt,nt,95,nt,nt
Fc1ccccc1-c1nc(NCCCN2CCOCC2)c2ccccc2n1,111,103,102,97,208*,98
CC(=O)c1ccc(S(=O)(=O)Nc2ccc(-c3ccc4nnc(C)n4n3)cc2)cc1,92,101,103,83,107,97
COc1ccnc(Oc2ccc(Cl)cc2)c1C#N,104,100,100,102,103,101
Oc1ccc(/C=N/NC(=S)Nc2cccnc2)c(O)c1O,nt,nt,nt,53*,nt,nt
CCC1C(=O)Nc2ccccc2N1C(=O)COc1ccccc1 (configuration not stated),104,156*[may fluoresce green],94,97,106,116
COCc1c(C(=O)N(C)Cc2ccccc2N2CCCC2)oc2ccccc12,nt,nt,nt,147,nt,nt
CN1CCN(C(=O)CC2C(=O)NCCN2Cc2ccc(-c3ccccc3)cc2)CC1 (configuration not stated),163*,109,81,97,259*,110
O=C(N/N=C/c1cccs1)c1ccccn1,96,100,94,96,97,97
Cc1ccc(C(=O)N/C(=C/c2ccc(-c3ccc([N+](=O)[O-])cc3)o2)C(=O)NCCCN(C)C)cc1,112,91,97,nt,105,98
O=C(/C=C/c1cccc(Cl)c1)c1ccc([N+](=O)[O-])o1,135,?,58,96,202*[may fluoresce violet],15
C=CCSc1nc(N)c(C#N)c(-c2ccccc2)c1C#N,83,75,90,81*,96,88
CCC(=O)N1CCc2cc(S(=O)(=O)N(C)c3ccc(Br)cc3)ccc21,nt,nt,nt,73*,nt,nt
SMILES,LAP4 TOR yeast,CIT2 TOR yeast,RPL19A TOR yeast,DSG3 Ab inh,MEP2 TOR yeast,AGP1 TOR yeast
CCOc1ccc(C(=O)NCCc2ccccc2)cc1,99,97,104,118,107,97
CCC(=O)Oc1ccc(C(=O)Nc2cccc(C(=O)NC(C)(C)C)c2)cc1,89,107,106,87*,105,101
CCc1ccc(OCC(=O)NC(NC(=S)Nc2ccc(Cl)cc2)C(Cl)(Cl)Cl)cc1 (configuration not stated),85,81,98,116,100,86
CC(N=C1NS(=O)(=O)c2ccccc21)C(=O)NCc1ccncc1 (configuration not stated),nt,nt,nt,103,nt,nt
O=C(CCN1CCN(C(=O)c2ccccc2)CC1)c1ccc(Br)cc1,104,90,100,111,92,92
O=C(COC(=O)C1CCC1)Nc1cc(S(=O)(=O)N2CCCCC2)ccc1Cl,85,87,89,90,95,91
Cc1nn(-c2ccccc2)c(C)c1/C=N/NC(=O)c1cc(-c2ccc(Cl)s2)[nH]n1,104,102,96,103,101,97
CC(=O)Nc1sc2c(c1C#N)CCN(Cc1ccccc1)C2,103,110,95,97,94,100
COC(=O)N/N=C/c1ccc(OS(=O)(=O)c2ccc(C)cc2)c(OC)c1,107,102,99,98,97,101
O=C(CCC(=O)N1CCN(S(=O)(=O)c2ccc3ccccc3c2)CC1)NCC(F)(F)F,95,101,102,100,104,101
COc1ccc(-c2cc(C)no2)cc1S(=O)(=O)Nc1cccc(CN2CCCC2)c1,92,93,101,88,100,100
O=C(CCCCCN1C(=O)c2cccc3cccc(c23)C1=O)NCCO,109,106,102,73*,102,107
COCCNC(=O)Cn1ccc2cc(S(=O)(=O)N3CCCCC3)ccc21,100,109,78,nt,121,66
O=C(NCCCN1CCOCC1)c1cc2c([nH]c3ccccc32)c(-c2cccc(Br)c2)n1,100,?,19*[may fluoresce violet],111,344*[may fluoresce violet],48
O=C(O)c1cccc(NC(=O)c2ccc3c(c2)C(=O)N(c2ccccc2)C3=O)c1,50,?,86,100,376*[may fluoresce violet],?
Cc1cc(C)cc(N(C(=O)c2csnn2)C(C(=O)NC2CCCC2)c2cccnc2)c1 (configuration not stated),92,?,57,89,184*[may fluoresce violet],17
O=[N+]([O-])c1ccc(CSc2ccc(-c3ccccn3)nn2)cc1,115,97,99,83*,99,97
CC(C)N(C(=O)[C@H]1C[C@H](CC(=O)NCCC2=CCCCC2)C(=O)N2CCc3c([nH]c4cc(-c5ccco5)ccc34)[C@]12C)C(C)C,nt,nt,nt,97,nt,nt
Cc1ccc(OC2CCN(C(=O)C3CCC(=O)N(C4CC4)C3)CC2)cc1 (configuration not stated),79,87,93,99,77,92
OC1(c2ccc(F)cc2)CSC(=Nc2cccnc2)N1Cc1ccco1 (configuration not stated),197*,71,96,98,95,78
CCOC(=O)Cn1c2c(c(=N)c3c1CCC3)CCC2,98,102,98,104,100,103
COc1ccccc1NC(=O)CC1S/C(=N/N=C2\CCCc3ccccc32)NC1=O (configuration not stated),99,86,92,100,93,90
